Measured values from PubChem BioAssay.
Calls of active or inactive are those of the source.

Experiments:
[1] = tested on: PRMT1 (protein arginine N-methyltransferase 1); test: PRMT1 binders on small-molecule microarrays, primary screen, biochemical, small-molecule microarray, 635 nm fluorescence (AID 1088); conditions: small-molecule microarray binding, higher = more signal;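 note: binding of Prmt1 protein to compounds spotted on small-molecule microarray slides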
[2] = yeast growth modulation, basal conditions, primary screen, YJM789 clinical isolate, OD600, 24 h (AID 1089);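 note: growth of clinical yeast isolate S. cerevisiae YJM 789 seeded 1000 cells per well; test concentration not given here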; conditions: S. cerevisiae YJM789 growth, higher = more signal, called active from +8 up or from −8 down
[3] = fission yeast growth modulation, primary screen, strain 972, OD600, 24 h, no modulator (AID 1090);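 note: basal condition with compound alone and no growth modifier present; test concentration not given here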; conditions: S. pombe 972 growth, higher = more signal, called active from +8 up or from −8 down
[4] = S. cerevisiae growth modulation with rapamycin, primary screen, strain BY4716, OD600, 96 h (AID 1091); conditions: higher = more signal, called active from +8 up or from −8 down; note: test concentration not given here
[5] = target: Torsin-1A-interacting protein 2 (Homo sapiens) (UniProt Q8NFQ8); test: LULL1 binders on small-molecule microarray, primary screen, cell lysate, human LULL1 lysate, 635/667 nm fluorescence (AID 1092); conditions: hLULL1 lysate binding, 635 nm fluorescence, higher = more signal;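 note: probe is lysate of COS7 cells overexpressing human LULL1; score merges per-feature 667 nm fluorescence with signal-to-noise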
Chain of Torsin-1A-interacting protein 2 (Homo sapiens) (Q8NFQ8 whole entry, looked up): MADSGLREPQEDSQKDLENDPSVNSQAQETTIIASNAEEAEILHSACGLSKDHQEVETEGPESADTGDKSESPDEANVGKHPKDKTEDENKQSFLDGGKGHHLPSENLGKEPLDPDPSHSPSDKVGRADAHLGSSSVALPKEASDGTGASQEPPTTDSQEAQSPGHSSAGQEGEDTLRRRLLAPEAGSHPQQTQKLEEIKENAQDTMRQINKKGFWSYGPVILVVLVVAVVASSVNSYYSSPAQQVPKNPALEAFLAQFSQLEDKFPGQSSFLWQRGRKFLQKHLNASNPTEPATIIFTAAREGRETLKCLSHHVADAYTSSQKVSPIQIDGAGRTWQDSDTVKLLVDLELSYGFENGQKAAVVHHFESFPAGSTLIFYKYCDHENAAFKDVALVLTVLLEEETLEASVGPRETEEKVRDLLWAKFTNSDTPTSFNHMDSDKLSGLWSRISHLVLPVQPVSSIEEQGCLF

[6] = E. coli growth modulation, two-sided OD650, primary screen, E. coli filamentation project, strain DRC41, 24 h (AID 1093); conditions: OD650, 24 h, higher = more signal, called active from +8 up or from −8 down;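 note: MC1000 strain lacking acrAB efflux and sulA so SOS filamentation is blocked; test concentration not given here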
[7] = small-molecule microarray binders of probe aLefty2, primary screen, biochemical, biotinylated probe, 635/667 nm fluorescence (AID 1094); conditions: higher = more signal;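 note: score merges spot fluorescence near 667 nm with spot signal-to-noise ratio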
[8] = tested on: Noggin (protein binding on small-molecule microarray); test: Noggin binders on small-molecule microarray, primary screen, biochemical, 635/667 nm fluorescence (AID 1095); conditions: 635 nm fluorescence, higher = more signal;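 note: score merges 667 nm feature fluorescence with signal to noise over triplicate slides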
[9] = target: Neurogenic locus notch homolog protein 3 (Homo sapiens) (UniProt Q9UM47); test: NOTCH3 binders on small-molecule microarray, primary screen, biochemical, 635/667 nm fluorescence (AID 1096); conditions: NOTCH3 binding, 635 nm fluorescence, higher = more signal
Chain of Neurogenic locus notch homolog protein 3 (Homo sapiens) (Q9UM47 whole entry, looked up): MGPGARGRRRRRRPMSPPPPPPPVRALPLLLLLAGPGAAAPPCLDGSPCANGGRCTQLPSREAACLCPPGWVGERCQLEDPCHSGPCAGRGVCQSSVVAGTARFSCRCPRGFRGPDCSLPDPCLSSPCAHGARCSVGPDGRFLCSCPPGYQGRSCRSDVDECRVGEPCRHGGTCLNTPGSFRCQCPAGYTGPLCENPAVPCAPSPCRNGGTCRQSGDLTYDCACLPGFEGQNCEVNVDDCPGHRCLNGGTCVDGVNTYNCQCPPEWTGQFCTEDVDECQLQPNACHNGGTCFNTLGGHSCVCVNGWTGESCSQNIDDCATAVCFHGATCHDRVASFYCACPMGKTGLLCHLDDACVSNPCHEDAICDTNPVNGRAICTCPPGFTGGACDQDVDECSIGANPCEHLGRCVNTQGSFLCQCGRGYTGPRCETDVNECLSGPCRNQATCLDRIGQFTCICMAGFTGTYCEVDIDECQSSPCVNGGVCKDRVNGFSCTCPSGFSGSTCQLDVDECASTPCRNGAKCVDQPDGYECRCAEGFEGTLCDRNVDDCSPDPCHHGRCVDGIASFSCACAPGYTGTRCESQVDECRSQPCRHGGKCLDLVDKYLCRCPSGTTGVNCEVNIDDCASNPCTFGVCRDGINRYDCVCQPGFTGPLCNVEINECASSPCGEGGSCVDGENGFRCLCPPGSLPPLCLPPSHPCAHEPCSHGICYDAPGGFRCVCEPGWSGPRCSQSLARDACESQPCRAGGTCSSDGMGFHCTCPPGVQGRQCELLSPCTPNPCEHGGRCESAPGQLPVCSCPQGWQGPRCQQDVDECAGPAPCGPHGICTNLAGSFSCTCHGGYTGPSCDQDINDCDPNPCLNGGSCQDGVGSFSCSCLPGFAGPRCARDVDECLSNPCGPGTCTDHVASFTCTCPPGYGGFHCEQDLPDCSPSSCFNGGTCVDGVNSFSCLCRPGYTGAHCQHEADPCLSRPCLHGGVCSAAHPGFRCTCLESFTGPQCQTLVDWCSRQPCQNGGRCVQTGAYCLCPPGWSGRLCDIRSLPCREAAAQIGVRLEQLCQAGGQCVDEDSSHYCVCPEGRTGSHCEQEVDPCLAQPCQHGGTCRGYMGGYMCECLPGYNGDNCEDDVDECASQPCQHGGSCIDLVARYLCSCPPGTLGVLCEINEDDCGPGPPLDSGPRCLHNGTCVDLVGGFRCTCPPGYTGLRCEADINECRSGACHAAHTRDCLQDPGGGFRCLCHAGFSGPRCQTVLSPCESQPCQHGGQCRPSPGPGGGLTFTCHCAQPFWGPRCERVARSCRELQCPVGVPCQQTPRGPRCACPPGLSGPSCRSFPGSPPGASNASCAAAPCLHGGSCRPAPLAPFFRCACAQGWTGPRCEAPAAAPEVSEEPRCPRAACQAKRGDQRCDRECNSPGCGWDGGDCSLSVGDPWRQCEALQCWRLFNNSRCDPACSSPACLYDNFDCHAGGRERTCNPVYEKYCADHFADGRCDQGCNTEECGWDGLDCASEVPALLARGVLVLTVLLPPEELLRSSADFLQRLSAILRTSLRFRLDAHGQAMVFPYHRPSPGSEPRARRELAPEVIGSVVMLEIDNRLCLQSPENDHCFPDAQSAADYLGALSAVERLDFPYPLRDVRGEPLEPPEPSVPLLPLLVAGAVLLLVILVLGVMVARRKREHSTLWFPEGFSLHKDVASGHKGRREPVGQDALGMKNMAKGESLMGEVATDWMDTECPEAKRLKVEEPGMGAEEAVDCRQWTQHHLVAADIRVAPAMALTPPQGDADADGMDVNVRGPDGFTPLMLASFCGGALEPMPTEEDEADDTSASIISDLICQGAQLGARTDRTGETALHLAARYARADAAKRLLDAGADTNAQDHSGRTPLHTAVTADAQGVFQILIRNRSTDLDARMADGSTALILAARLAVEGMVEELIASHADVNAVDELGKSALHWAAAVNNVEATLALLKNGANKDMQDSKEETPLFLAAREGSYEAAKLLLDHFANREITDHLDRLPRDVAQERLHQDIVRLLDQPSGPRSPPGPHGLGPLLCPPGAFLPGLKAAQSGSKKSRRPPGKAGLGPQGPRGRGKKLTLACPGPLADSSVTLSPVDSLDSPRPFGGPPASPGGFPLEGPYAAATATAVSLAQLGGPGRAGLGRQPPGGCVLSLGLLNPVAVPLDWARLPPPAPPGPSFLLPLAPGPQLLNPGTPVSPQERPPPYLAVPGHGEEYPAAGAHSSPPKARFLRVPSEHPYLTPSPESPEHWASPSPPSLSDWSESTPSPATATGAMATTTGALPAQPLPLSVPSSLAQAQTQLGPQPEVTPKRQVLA

[10] = small-molecule microarray binders of probe aEGFR, primary screen, biochemical, biotinylated probe, 635/667 nm fluorescence (AID 1097); conditions: higher = more signal;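 note: probe is a biotinylated anti-EGFR antibody binding compounds printed on slides; score combines fluorescence near 667 nm and signal to noise of each spot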
[11] = tested on: Plasmodium falciparum Sir2 (PF13_0152, Sir2A); test: pfSir2 binders on small-molecule microarrays, primary screen, biochemical, small-molecule microarray, 635 nm fluorescence (AID 1098); conditions: small-molecule microarray binding, fluorescence 635 nm; higher = more signal;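 note: score merges spot fluorescence intensity with its signal-to-noise ratio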
[12] = small-molecule microarray binders of probe aDKK1, primary screen, biochemical, biotinylated probe, 635/667 nm fluorescence (AID 1099); conditions: higher = more signal;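 note: score merges 667nm spot fluorescence with signal to noise across triplicate slides; reference of the scale not given here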
[13] = small-molecule microarray binders of probe aCHRDL2, primary screen, biochemical, biotinylated probe, 635/667 nm fluorescence (AID 1100); conditions: higher = more signal
[14] = splicing luciferase reporter signal modulators, primary screen, spliceosome inhibition project, cell-based, HEK293, splice +/- reporter (AID 1101); conditions: luminescence, 24 h, higher = more signal, called active from +8 up or from −8 down;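 note: HEK293 cells carrying a splicing-competent luciferase reporter gene; test concentration not given here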
[15] = target: Fibroblast growth factor 10 (Homo sapiens) (UniProt O15520); test: FGF10 binders on small-molecule microarrays, primary screen, biochemical, small-molecule microarray, 635 nm fluorescence (AID 1102); conditions: FGF10 binding, fluorescence 635 nm, higher = more signal
Chain of Fibroblast growth factor 10 (Homo sapiens) (O15520 whole entry, looked up): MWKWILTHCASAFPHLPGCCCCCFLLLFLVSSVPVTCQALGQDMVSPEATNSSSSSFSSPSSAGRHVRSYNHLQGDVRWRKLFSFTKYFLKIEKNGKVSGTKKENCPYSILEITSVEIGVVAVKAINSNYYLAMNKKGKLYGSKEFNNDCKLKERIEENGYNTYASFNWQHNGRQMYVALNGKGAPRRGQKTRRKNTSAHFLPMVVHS

[16] = tested on: glycogen synthase kinase-3 (GSK3A per assay name; protocol says GSK3B); test: GSK3 binders on small-molecule microarrays, primary screen, biochemical, small-molecule microarray, 635 nm fluorescence, GSK3A (AID 1103); conditions: small-molecule microarray binding, fluorescence 635 nm; higher = more signal; note: the record names both GSK3A and GSK3B
[17] = target: Epidermal growth factor receptor (Homo sapiens) (UniProt P00533); test: EGFR binders on small-molecule microarrays, primary screen, biochemical, small-molecule microarray, 635 nm fluorescence (AID 1104); conditions: EGFR binding, higher = more signal;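 note: score merges 667 nm emission intensity with spot signal to noise over triplicate slides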
Chain of Epidermal growth factor receptor (Homo sapiens) (P00533 whole entry, looked up): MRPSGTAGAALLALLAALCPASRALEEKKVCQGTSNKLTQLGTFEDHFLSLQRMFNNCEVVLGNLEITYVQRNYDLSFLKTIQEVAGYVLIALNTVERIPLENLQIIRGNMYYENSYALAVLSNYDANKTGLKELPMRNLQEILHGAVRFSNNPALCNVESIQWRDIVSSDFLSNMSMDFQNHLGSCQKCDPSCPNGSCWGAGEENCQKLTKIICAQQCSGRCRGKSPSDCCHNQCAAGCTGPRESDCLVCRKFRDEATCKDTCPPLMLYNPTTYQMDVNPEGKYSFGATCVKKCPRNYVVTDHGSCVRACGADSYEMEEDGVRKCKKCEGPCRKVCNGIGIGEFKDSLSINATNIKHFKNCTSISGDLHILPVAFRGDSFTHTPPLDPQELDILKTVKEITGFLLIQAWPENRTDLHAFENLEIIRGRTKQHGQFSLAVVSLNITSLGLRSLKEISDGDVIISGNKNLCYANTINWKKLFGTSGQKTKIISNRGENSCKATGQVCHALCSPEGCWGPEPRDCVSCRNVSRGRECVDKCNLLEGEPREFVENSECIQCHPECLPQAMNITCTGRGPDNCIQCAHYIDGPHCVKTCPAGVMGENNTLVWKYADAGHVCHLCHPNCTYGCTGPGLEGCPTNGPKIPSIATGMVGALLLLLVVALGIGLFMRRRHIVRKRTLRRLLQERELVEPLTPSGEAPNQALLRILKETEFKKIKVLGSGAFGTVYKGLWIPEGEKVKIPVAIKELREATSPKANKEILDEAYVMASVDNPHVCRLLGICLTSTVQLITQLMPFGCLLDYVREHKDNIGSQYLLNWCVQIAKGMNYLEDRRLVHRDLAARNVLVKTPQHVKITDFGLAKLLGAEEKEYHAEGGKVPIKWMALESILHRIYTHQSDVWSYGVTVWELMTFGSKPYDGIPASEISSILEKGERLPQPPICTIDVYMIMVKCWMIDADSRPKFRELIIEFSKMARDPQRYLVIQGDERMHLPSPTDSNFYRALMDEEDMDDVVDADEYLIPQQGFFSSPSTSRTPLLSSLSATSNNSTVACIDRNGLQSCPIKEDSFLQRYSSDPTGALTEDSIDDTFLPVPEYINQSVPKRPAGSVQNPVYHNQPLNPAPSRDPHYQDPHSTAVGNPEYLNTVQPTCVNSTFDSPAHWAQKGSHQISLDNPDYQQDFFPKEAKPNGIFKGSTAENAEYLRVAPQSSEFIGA

[18] = target: Follistatin-related protein 3 (Homo sapiens) (UniProt O95633); test: FSTL3 binders on small-molecule microarrays, primary screen, biochemical, small-molecule microarray, 635 nm fluorescence (AID 1105); conditions: FSTL3 binding, higher = more signal;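 note: score merges emission near 667 nm and signal to noise per printed spot across three slides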
Chain of Follistatin-related protein 3 (Homo sapiens) (O95633 whole entry, looked up): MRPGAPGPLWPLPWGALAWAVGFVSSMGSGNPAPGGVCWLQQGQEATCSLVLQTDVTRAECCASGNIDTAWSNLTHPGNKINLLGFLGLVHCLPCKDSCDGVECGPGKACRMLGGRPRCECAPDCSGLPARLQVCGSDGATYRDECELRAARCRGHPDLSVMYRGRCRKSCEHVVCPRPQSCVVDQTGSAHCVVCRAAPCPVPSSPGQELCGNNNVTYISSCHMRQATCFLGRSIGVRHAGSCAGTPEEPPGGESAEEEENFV

[19] = target: Dickkopf-related protein 1 (Homo sapiens) (UniProt O94907); test: DKK1 binders on small-molecule microarrays, primary screen, biochemical, small-molecule microarray, 635 nm fluorescence scan (AID 1106); conditions: DKK1 binding, higher = more signal;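 note: score merges emission near 667 nm with signal to noise over three replicate slides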
Chain of Dickkopf-related protein 1 (Homo sapiens) (O94907 whole entry, looked up): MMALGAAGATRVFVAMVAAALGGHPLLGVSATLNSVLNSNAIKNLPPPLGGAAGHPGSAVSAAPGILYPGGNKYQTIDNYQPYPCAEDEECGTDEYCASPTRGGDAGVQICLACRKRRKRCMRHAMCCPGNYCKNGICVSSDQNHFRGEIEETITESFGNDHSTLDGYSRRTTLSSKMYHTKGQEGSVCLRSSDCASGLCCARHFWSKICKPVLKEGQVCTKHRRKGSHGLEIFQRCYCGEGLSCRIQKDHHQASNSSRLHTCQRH

[20] = tested on: Inhibin beta A chain (activin A); test: INHBA (activin A) binders on microarrays, primary screen, biochemical, small-molecule microarray, 635 nm fluorescence scan (AID 1107); conditions: small-molecule microarray binding, higher = more signal;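 note: mouse activin A protein probed at 4.33 µg/mL on printed slides; score merges bound-protein fluorescence near 667 nm with spot signal-to-noise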

| SMILES | composite z-score [1] | z-score [2] | z-score [3] | z-score [4] | composite z-score [5] | z-score [6] | composite z-score [7] | composite z-score [8] | composite z-score [9] | composite z-score [10] | composite z-score [11] | composite z-score [12] | composite z-score [13] | z-score [14] | composite z-score [15] | composite z-score [16] | composite z-score [17] | composite z-score [18] | composite z-score [19] | composite z-score [20] |
| --- | --- | --- | --- | --- | --- | --- | --- | --- | --- | --- | --- | --- | --- | --- | --- | --- | --- | --- | --- | --- |
| CC(C)N1CC=CC23O[C@@H]4C=CCCOC(=O)C4[C@H]2C(=O)N(CCCO)[C@@H]3C1=O (stereo not given in full) | 0.521 | -0.198 (inactive) | -0.861 (inactive) | -0.824 (inactive) | 2.1 | 2.83 (inactive) | -0.215 | -0.0322 | 0.236 | -0.226 | 0.415 | -0.137 | 0.0009 | -1.38 (inactive) | -0.264 | -0.322 | -1.07 | -0.317 | -0.183 | 0.864 |
| COc1ccc([Si](C)(C)[C@H]2[C@H](CC(=O)N3CCC[C@H]3CO)O[C@@]3(C(=O)N(Cc4ccc(N5CCOC5=O)cc4)c4ccccc43)[C@@H]2C)cc1 | 1.56 | -0.546 (inactive) | 0.0871 (inactive) | -0.38 (inactive) | 2.31 | 1.08 (inactive) | -0.0063 | 1.32 | 1.11 | -0.0409 | 1.08 | -0.214 | -0.246 | 0.467 (inactive) | 1.22 | 1.14 | 0.737 | 1.06 | 0.672 | 0.378 |
| C=C(COC)/C(=C/C[C@H](OC(=O)c1ccncc1)c1ccccc1OCCO)c1cc(C(=O)OC)ccc1OC | 1.44 | -0.819 (inactive) | -0.925 (inactive) | -0.498 (inactive) | 2.65 | 0.0572 (inactive) | -0.157 | 1.23 | 1.04 | 0.146 | 0.515 | -0.0213 | -0.331 | -0.0627 (inactive) | 1.25 | 0.684 | 0.0709 | 1.33 | 0.242 | 1 |
| C=CCN1C(=O)[C@]2(CCC(=O)OC(C)(C)C)N=C(c3ccc(OCCCO)cc3)O[C@@H]2c2ccccc21 | 1.08 | -2.22 (inactive) | -1.56 (inactive) | 3.46 (inactive) | 2.02 | 1.06 (inactive) | 0.128 | 0.501 | 0.772 | 0.401 | 0.765 | 0.177 | 0.947 | -1.82 (inactive) | -0.184 | 0.298 | 0.348 | 0.635 | 0.384 | 1.18 |
| CC(=O)NCCCC[C@@H]1NC(=O)[C@@H]2C[C@H](C(=O)NCCCCCN)[C@H](c3ccc(O)cc3)N2C1=O | 1.32 | 0.0163 (inactive) | -0.747 (inactive) | 0.536 (inactive) | 2.25 | 2.29 (inactive) | 0.5 | 0.61 | 1.14 | 0.328 | 1.49 | 1.07 | 0.656 | 0.194 (inactive) | 1.23 | 1.28 | 0.662 | 1.02 | 1.33 | 1.26 |
| CCCCCN1CC=CC23O[C@@H]4C=CCCOC(=O)C4[C@H]2C(=O)N(CCCCCCO)[C@@H]3C1=O (stereo not given in full) | 0.812 | -0.0966 (inactive) | -0.0045 (inactive) | -0.0168 (inactive) | 3.49 | 0.313 (inactive) | -0.423 | -0.362 | -0.135 | -0.282 | 0.788 | -0.467 | -0.272 | 2.61 (inactive) | 0.0027 | -0.284 | -0.547 | -1.01 | -0.69 | -0.206 |
| COc1ccc(CCNC(=O)[C@@]2(c3ccc([N+](=O)[O-])cc3)CC(=O)N(C3CCCCC3)[C@@H]2c2ccc(CO)cc2)cc1 | 1.29 | 0.812 (inactive) | -0.501 (inactive) | 0.361 (inactive) | 2.75 | 1.3 (inactive) | 0.157 | -0.23 | 0.627 | -0.0452 | 0.54 | 0.701 | 0.806 | -0.134 (inactive) | 0.525 | 1 | -0.155 | 0.211 | 0.214 | 0.249 |
| COC(=O)[C@@]1(Cc2ccc(F)cc2)[C@H]2c3cc(C(=O)N4CCCC4)n(CCc4c[nH]c5ccccc45)c3C[C@H]2CN1C(=O)c1ccccc1 | 1.38 | 0.519 (inactive) | 1.68 (inactive) | 7.25 (inactive) | 3.42 | -1.3 (inactive) | 0.323 | 0.462 | 1.01 | 0.0688 | 0.539 | 0.948 | 1.03 | -0.593 (inactive) | 0.894 | 1.32 | 0.549 | 1.21 | 0.113 | 0.834 |
| CN1C2C=C(CCCO)C(C3C(=O)N(C(N)=O)C(=O)C32)C1C1CC1 (stereo not given) | -0.0255 | -0.163 (inactive) | -0.0516 (inactive) | -0.32 (inactive) | 0.0963 | -0.583 (inactive) | -0.0812 | -0.22 | -0.523 | -0.163 | -0.149 | -0.105 | 0.1 | 0.93 (inactive) | -0.0933 | -0.0699 | -0.0436 | -0.785 | 0.0144 | -0.393 |
| C=CCNC(=O)[C@@H]1[C@H]2C(=O)O[C@H](c3ccccc3)[C@H](c3ccccc3)N2[C@H](c2ccc(OCCO)cc2)[C@@]12C(=O)N(C(=O)OCCOC)c1ccc(C#Cc3ccc(OC)cc3)cc12 | 1.49 | 1.59 (inactive) | 1.77 (inactive) | 6.26 (inactive) | 3.13 | 0.361 (inactive) | 0.0645 | 1.23 | 1.05 | -0.0974 | 1.29 | 0.0181 | 0.299 | -1.33 (inactive) | 0.753 | 1.27 | 0.356 | 1.34 | 0.489 | 0.688 |
